Data taken from PubChem BioAssay (NCATS).
Records with an inconclusive call do not appear. Entries that show only a call come without a potency. Activity calls are given as the source filed them. Unless noted, calls come from the whole dose curve; as a rule, active = well fitted curve in the direction sought with a large enough effect; inconclusive = small, poorly fitted or top-dose-only effect, or another doubt; inactive = no such curve, though single readings can be large; an effect the other way counts as inactive or inconclusive.

Columns and labels:
[1] = qHTS profiling for inhibitors of Plasmodium falciparum (HB3) proliferation (AID 743324); details: Plasmodium falciparum HB3 blood-stage proliferation; at 28.7 µM (top of the series)
How it was run: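 P. falciparum HB3 grown in erythrocytes (0.3% parasitemia, 2.5% hematocrit final) with compound for 72 h at 37 C, 5% CO2. Parasite DNA detected by SYBR Green after saponin/triton lysis overnight; normalized to 0.29 uM artemisinin and DMSO.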

[2] = target: Cytochrome P450 2C19 (Homo sapiens) (UniProt P33261); assay: qHTS Assay for Inhibitors and Substrates of Cytochrome P450 2C19 (AID 899); details: recombinant CYP2C19, luciferin-H EGE luminescence; series mostly up to 57.1 µM; note: potency is the fitted concentration of half-maximal effect; nearly all actives have a fitted effect of over 60% in size
Cytochrome P450 2C19 (Homo sapiens), sequence (P33261 whole entry, looked up): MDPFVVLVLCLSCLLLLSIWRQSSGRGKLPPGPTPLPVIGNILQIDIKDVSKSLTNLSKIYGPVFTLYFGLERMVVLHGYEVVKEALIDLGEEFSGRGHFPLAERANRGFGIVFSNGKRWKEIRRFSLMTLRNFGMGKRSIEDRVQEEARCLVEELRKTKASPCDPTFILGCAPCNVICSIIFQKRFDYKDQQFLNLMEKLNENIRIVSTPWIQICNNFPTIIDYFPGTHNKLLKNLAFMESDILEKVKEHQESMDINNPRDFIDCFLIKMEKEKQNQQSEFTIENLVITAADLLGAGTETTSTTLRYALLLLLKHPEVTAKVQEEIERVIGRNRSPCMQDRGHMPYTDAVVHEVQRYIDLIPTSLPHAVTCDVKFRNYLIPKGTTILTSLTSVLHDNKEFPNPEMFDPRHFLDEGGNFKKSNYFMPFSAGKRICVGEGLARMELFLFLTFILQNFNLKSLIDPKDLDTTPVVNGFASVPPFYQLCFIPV
How it was run: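 Signal comes from luciferase acting on luciferin released by CYP2C19-mediated hydroxylation of Luciferin-H EGE, 10uM (KM). Assay mix: 5nM enzyme, 50mM KPO4; 60 min at 37C with NADPH regeneration. Data normalized against 57uM ketoconazole.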

[3] = target: Glutaminase kidney isoform, mitochondrial (Homo sapiens) (UniProt O94925); assay: qHTS for Inhibitors of Glutaminase (GLS): LOPAC Validation (AID 624146); details: glutaminase enzyme activity inhibition; series mostly up to 46.1 µM;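 note: glutamate product detected by oxidase and peroxidase coupled Amplex red fluorescence gain; nearly all actives have a fitted effect of over 60% in size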
Glutaminase kidney isoform, mitochondrial (Homo sapiens), sequence (O94925 whole entry, looked up, canonical isoform): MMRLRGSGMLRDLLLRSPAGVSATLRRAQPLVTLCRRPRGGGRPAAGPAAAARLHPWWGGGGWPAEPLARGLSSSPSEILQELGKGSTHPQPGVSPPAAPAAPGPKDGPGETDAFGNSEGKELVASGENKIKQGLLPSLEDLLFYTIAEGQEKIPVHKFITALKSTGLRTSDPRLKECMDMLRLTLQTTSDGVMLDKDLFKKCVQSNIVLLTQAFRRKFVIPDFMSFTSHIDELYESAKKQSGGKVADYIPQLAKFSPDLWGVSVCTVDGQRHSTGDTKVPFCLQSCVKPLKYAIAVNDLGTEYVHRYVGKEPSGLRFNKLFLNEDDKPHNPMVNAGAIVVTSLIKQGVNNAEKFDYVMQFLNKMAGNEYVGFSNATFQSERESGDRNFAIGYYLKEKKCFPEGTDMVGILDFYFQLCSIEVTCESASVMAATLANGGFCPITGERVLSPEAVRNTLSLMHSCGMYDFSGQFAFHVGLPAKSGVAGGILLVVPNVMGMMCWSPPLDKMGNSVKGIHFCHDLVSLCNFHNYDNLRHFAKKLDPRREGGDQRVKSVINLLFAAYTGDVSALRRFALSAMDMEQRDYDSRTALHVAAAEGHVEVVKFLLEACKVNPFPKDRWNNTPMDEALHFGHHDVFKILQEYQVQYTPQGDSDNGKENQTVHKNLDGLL
How it was run: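 hKGA in 45 mM KH2PO4 (pH 8.2), 0.02% Tween-20 with compound, then 1mM L-Glutamine (stock as added) plus glutamate oxidase/HRP/Amplex red coupling mix. Fluorescence read initially and after 30 min at RT; signal change reflects glutamate formation.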

[4] = qHTS of Trypanosoma Brucei Inhibitors: LOPAC Validation (AID 624147); details: purified enzyme assay, luminescence, 45 min; series mostly up to 57.5 µM
How it was run: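 In this concentration-response screen, enzyme-free wells defined baseline while DMSO plates tracked drift. Each reaction combined TbPYK, substrate, compound and 130 uM ADP for 45 min at room temperature. Kinase-Glo Plus luminescence gave the signal.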

[5] = target: Cytochrome P450 3A4 (Homo sapiens) (UniProt P08684); assay: qHTS Assay for Inhibitors and Substrates of Cytochrome P450 3A4 (AID 884); details: recombinant CYP3A4, Luciferin-PPXE luminescence; series mostly up to 57.1 µM; note: nearly all actives have a fitted effect of over 50% in size
How it was run: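 20 nM human CYP3A4 with 25 uM Luciferin-PPXE (at KM) in 200 mM KPO4, preincubated 10 min with compound; NADPH regeneration started a 60 min RT reaction. Luciferin detected by luminescence, normalized to 57 uM ketoconazole as full inhibition.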

[6] = target: Rap guanine nucleotide exchange factor 3 (Homo sapiens) (UniProt O95398); assay: Confirmatory qHTS for agonist of cAMP-regulated guanine nucleotide exchange factor 3 (EPAC1) (AID 1645881); details: EPAC1 Rap1B BODIPY-GDP exchange fluorescence, 100% = cAMP control response; series mostly up to 154 µM;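 note: EPAC1 catalysed release of BODIPY-GDP from Rap1B seen as fluorescence loss; nearly all actives have a fitted effect of over 75% in size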
Rap guanine nucleotide exchange factor 3 (Homo sapiens), sequence (O95398 whole entry, looked up): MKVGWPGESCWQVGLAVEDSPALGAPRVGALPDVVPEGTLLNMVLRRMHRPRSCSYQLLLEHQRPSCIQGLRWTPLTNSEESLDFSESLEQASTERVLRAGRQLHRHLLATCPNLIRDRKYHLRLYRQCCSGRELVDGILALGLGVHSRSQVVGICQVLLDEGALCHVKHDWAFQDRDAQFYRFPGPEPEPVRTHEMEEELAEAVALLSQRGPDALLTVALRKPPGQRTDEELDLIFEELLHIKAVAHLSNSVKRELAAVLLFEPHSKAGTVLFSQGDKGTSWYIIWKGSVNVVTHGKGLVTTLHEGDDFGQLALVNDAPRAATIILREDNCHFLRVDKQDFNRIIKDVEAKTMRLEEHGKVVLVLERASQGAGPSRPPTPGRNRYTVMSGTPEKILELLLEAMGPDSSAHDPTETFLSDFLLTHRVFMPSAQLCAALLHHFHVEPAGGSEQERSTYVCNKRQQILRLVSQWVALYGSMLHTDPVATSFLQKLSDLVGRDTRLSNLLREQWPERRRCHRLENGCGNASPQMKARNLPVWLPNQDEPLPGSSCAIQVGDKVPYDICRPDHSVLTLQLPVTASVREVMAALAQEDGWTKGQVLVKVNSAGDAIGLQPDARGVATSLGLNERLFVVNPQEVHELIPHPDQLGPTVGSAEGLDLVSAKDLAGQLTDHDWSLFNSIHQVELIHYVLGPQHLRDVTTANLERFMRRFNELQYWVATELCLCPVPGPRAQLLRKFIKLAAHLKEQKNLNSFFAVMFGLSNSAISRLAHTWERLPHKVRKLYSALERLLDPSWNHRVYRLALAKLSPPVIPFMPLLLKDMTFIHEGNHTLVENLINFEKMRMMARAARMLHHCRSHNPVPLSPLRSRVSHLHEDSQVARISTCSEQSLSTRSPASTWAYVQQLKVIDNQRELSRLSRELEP

[7] = target: Rap guanine nucleotide exchange factor 4 (Homo sapiens) (UniProt Q8WZA2); assay: Confirmatory qHTS for agonist of cAMP-regulated guanine nucleotide exchange factor 4 (EPAC2) (AID 1645884); details: EPAC2 GEF activity, Rap1B-BODIPY-GDP fluorescence, percent relative to cAMP agonist control; series mostly up to 154 µM;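 note: nucleotide exchange releases bodipy-GDP from Rap1 and this lowers its fluorescence; nearly all actives have a fitted effect of over 65% in size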
Rap guanine nucleotide exchange factor 4 (Homo sapiens), sequence (Q8WZA2 whole entry, looked up): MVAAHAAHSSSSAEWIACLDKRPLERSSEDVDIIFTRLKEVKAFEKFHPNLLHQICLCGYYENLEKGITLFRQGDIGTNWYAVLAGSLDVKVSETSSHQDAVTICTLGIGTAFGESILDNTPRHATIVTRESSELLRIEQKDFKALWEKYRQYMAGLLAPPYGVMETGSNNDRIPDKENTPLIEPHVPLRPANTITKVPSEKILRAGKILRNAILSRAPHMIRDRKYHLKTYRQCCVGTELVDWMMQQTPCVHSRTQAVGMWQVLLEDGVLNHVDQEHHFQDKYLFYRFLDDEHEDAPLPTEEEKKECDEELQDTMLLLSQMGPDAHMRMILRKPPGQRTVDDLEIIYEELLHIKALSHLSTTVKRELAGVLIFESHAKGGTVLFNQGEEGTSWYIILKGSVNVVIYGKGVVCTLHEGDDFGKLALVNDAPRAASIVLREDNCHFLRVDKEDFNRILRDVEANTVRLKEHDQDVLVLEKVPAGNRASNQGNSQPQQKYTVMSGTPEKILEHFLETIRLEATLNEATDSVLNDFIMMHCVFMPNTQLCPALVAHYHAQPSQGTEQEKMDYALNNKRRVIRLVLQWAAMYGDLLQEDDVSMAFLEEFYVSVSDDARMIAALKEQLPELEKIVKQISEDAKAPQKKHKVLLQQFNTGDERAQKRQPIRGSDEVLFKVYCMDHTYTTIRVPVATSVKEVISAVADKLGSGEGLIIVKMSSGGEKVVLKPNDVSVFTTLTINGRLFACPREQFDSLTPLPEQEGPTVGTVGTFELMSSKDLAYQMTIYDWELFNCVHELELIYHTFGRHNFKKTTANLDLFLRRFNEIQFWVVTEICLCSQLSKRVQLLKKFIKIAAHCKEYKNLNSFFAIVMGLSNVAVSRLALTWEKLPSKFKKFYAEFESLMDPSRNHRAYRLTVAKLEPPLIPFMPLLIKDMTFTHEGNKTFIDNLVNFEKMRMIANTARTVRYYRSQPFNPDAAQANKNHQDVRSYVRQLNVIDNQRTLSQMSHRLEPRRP

[8] = target: Rap guanine nucleotide exchange factor 4 (Homo sapiens) (UniProt Q8WZA2); assay: Confirmatory qHTS for antagonist of cAMP-regulated guanine nucleotide exchange factor 4 (EPAC2) (AID 1645885); details: EPAC2 Rap1B-BODIPY-GDP exchange fluorescence, biochemical; series mostly up to 114 µM; note: potency is the fitted concentration of half-maximal effect; nearly all actives have a fitted effect of over 25% in size
[9] = target: Rap guanine nucleotide exchange factor 3 (Homo sapiens) (UniProt O95398); assay: Counterscreen qHTS for antagonist of cAMP-regulated guanine nucleotide exchange factor 3 (EPAC1) (AID 1645888); details: Rap1B-BODIPY-GDP nucleotide exchange, fluorescence; series mostly up to 154 µM;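 note: fluorescence loss as bound BODIPY-GDP is released from Rap1B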
How it was run: (§1)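 Rap1B–BODIPY-GDP (250 nM) with 50 uM GDP; compounds pin-transferred to 9.74 nM–152 uM final (activator) or from 7.32 nM upwards (inhibitor). Fluorescence Ex/Em 480/540 nm read at 5 and 30 min, then after adding cAMP or buffer, at room temperature.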

[10] = target: Rap guanine nucleotide exchange factor 3 (Homo sapiens) (UniProt O95398); assay: Counterscreen qHTS for agonist of cAMP-regulated guanine nucleotide exchange factor 3 (EPAC1) (AID 1645889); details: EPAC1 Rap1B-BODIPY-GDP exchange, fluorescence; series mostly up to 154 µM; note: nearly all actives have a fitted effect of over 40% in size
How it was run: as §1

[11] = target: Pyruvate kinase (Leishmania mexicana) (UniProt Q27686); assay: qHTS Validation Assay for Inhibitors of Leishmania Mexicana Pyruvate Kinase (AID 945); details: purified L. mexicana pyruvate kinase, enzyme activity, E451W mutant enzyme; series mostly up to 57.5 µM
How it was run: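 Mutant LmPYK (E451W), 0.2 nM, plus 0.5 mM PEP and 0.1 mM ADP in 50 mM imidazole pH 7.2 containing 0.01% Tween 20 and 0.05% BSA. Incubated 1 h at room temperature; luminescence via PKLight, normalized to DMSO.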

[12] = target: ATP-dependent DNA helicase Q1 (Homo sapiens) (UniProt P46063); assay: qHTS Validation Assay for Inhibitors of RecQ-Like Dna Helicase 1 (RECQ1) (AID 2353); details: recombinant RECQ1 helicase DNA unwinding assay; series mostly up to 25.6 µM; note: potency is the fitted concentration of half-maximal effect
ATP-dependent DNA helicase Q1 (Homo sapiens), sequence (P46063 whole entry, looked up): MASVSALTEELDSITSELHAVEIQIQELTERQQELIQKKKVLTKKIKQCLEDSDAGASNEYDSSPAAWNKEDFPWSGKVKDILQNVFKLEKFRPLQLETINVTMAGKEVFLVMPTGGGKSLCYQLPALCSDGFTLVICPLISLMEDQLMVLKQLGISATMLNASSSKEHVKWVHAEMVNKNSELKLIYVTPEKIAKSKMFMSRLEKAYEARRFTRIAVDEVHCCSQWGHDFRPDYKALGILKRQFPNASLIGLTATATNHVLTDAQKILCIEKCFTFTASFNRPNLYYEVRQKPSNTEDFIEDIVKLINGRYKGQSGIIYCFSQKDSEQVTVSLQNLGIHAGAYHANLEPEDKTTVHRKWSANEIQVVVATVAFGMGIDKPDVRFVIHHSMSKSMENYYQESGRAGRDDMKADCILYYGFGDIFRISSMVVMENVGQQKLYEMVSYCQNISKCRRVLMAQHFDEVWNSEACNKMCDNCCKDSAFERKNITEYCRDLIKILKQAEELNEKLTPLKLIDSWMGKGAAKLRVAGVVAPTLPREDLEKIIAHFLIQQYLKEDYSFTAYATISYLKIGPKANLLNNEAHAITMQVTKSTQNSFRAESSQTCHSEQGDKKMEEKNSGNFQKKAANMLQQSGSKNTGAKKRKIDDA
How it was run: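 50 nM RECQ1T1 preincubated 15 min with compound in Tris pH 8.0 buffer with MgCl2, DTT, Tween-20 and 2.5 ug/ml poly(dI-dC); started with 200 nM TAMRA/BHQ-2 forked duplex and 2 mM ATP. Unwinding read as fluorescence (525/598 nm), two reads 2 h apart.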

[13] = target: DNA polymerase III PolC-type (Bacillus subtilis (strain 168)) (UniProt P13267); assay: qHTS Validation Assay for the Inhibitors of DNA Replication in Gram-Positive Bacteria (AID 485295); details: Gram-positive bacterial DNA replication assay; series mostly up to 57.1 µM; note: potency is the fitted concentration of half-maximal effect
How it was run: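 Reconstituted B. subtilis holoenzyme (Pol III, beta clamp, SSB, primase) was preincubated with compound at room temperature, then given single-stranded circular M13Gori plus dNTPs and NTPs. EDTA-containing PicoGreen stopped the reaction, and dsDNA product was read by fluorescence.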

[14] = Quantitative high throughput screen for delayed death inhibitors of the malarial parasite plastid, 96 hour incubation (AID 488745); details: Plasmodium falciparum growth; series mostly up to 28.7 µM; note: potency is the fitted concentration of half-maximal effect; nearly all actives have a fitted effect of over 70% in size
How it was run: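 Growth of reporter-bearing P. falciparum in red cells is measured after 96 h with compound, covering two erythrocytic cycles. Luminescence from the integrated luciferase serves as the growth signal.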

[15] = Quantitative high throughput screen for delayed death inhibitors of the malarial parasite plastid, 48 hour incubation (AID 488752); details: Plasmodium falciparum growth; series mostly up to 28.7 µM; note: potency is the fitted concentration of half-maximal effect; nearly all actives have a fitted effect of over 65% in size
How it was run: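 One parasite generation (48 h, 37 C, 5% CO2) of luciferase-reporter P. falciparum in erythrocytes is run with test compound; decreased luminescence indicates inhibited growth.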

[16] = target: Peptidyl-prolyl cis-trans isomerase NIMA-interacting 1 (Homo sapiens) (UniProt Q13526); assay: qHTS Validation Assay to Find Inhibitors of Pin1 (AID 504536; active = well fitted inhibition curve with a large enough effect in the polarisation, with a control signal flat, not every such curve was filed as active; the % refers to the polarisation; note: potency is the fitted concentration of half-maximal effect); details: Pin1 fluorescence polarization peptide binding assay; series mostly up to 57.5 µM
Peptidyl-prolyl cis-trans isomerase NIMA-interacting 1 (Homo sapiens), sequence (Q13526 whole entry, looked up): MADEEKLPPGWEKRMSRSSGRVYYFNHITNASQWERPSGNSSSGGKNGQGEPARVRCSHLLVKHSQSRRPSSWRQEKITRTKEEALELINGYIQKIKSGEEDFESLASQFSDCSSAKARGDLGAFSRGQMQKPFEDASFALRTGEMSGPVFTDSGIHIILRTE
How it was run: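 Fluorescence polarization competition: compounds (titration) displace HiFluor-488-labeled Pin1-1b peptide from Pin1 (0.3 uM final) in pH 7.5 HEPES buffer with DTT, 10 min at room temperature; %Activity normalized to no-enzyme wells, curves fitted.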

[17] = target: Phosphoglycerate kinase, glycosomal (Trypanosoma brucei brucei) (UniProt P07378); assay: qHTS Validation Assay to Find Inhibitors of Phosphoglycerate Kinase (AID 504547); details: enzymatic PGK inhibition, coupled luminescence read-out; series mostly up to 57.5 µM; note: potency is the fitted concentration of half-maximal effect
How it was run: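 PGK activity was coupled to GAPDH (100nM final), which generates the unstable substrate 1,3-bisphosphoglycerate in-well. Reactions ran 60 minutes at room temperature in 100mM TEA pH 7.6, 5mM MgCl2, 0.01% Tween-20, then Kinase-Glo Plus luminescence was read.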

[18] = target: Hexokinase-4 (Homo sapiens) + Glucokinase regulatory protein (Homo sapiens) (UniProt P35557+Q14397); assay: qHTS assay for inhibitors of recombinant human GCK-GKRP interaction: Diaphorase-coupled assay (AID 743205); details: G6PDH/diaphorase resorufin fluorescence; series mostly up to 57.5 µM
Hexokinase-4 (Homo sapiens) + Glucokinase regulatory protein (Homo sapiens), sequence (P35557 whole entry, looked up): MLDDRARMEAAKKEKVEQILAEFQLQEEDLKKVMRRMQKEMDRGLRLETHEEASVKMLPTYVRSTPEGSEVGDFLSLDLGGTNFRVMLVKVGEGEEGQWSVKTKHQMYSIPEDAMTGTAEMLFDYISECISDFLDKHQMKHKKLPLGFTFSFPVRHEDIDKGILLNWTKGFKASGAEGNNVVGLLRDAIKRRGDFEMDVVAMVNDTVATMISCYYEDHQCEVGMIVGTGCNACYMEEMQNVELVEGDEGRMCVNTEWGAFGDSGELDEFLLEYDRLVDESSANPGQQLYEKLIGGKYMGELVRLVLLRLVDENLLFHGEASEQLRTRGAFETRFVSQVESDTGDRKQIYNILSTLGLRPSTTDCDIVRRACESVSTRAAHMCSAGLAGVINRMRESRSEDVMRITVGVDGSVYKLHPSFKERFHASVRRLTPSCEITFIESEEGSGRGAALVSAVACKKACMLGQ
Hexokinase-4 (Homo sapiens) + Glucokinase regulatory protein (Homo sapiens), sequence (Q14397 whole entry, looked up): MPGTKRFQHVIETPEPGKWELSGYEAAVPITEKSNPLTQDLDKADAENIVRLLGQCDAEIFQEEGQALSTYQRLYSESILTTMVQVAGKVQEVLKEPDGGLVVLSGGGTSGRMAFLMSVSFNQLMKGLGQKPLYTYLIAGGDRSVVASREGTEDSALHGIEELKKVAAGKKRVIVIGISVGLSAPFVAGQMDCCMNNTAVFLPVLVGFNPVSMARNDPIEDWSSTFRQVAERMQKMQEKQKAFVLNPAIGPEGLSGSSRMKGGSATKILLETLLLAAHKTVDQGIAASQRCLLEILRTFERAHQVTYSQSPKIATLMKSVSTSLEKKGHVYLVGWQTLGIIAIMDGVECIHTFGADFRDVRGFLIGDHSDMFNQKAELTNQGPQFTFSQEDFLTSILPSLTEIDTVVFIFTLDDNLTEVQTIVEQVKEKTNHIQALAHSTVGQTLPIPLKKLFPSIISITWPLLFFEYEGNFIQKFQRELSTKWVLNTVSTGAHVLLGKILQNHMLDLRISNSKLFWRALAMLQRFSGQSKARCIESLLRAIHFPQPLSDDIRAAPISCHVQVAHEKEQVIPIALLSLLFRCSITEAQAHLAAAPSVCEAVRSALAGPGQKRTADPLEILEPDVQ
How it was run: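 GST-GCK (10 nM) with FLAG-GKRP (10 nM), 5 mM glucose and 0.4 mM ATP in pH 7.6 Hepes; compounds preincubated 20 min with substrate. G6PDH/diaphorase coupling converts resazurin to resorufin, read kinetically (ex 525/em 590 nm) for 30 min.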

[19] = HepG2 viability counterscreen (readout 2: ATP content) against the NCATS DSHEA and TCM libraries (AID 1794840); details: ATP content luminescence; series mostly up to 46.6 µM;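 note: HepG2 cells exposed to substances for about 24 h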
How it was run: (§2)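 HepG2 cells (1,000 cells/well) attached ~4 h, then treated ~24 h at 37C with substances. Protease activity read by GF-AFC (25 uM final, 30 min, Ex/Em 380/510 nm); ATP content then by CellTiter-Glo luminescence.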

[20] = HepG2 viability counterscreen (readout 1: protease activity) against the NCATS DSHEA and TCM libraries (AID 1794841); details: qHTS concentration series; series mostly up to 46.6 µM;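 note: cells exposed to compounds for about 24 h before the protease read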
How it was run: as §2

**Q.** For `O=C(O)c1ccccc1C(=O)Nc1ccc(-c2ccccc2)cc1`, which remaining proliferation (% of control), lower = more inhibition [1] is on record?
**A.** 75.7%

**Q.** Which Potency [2] does the source give for `O=c1c(O)c(-c2cc(O)c(O)c(O)c2)oc2cc(O)cc(O)c12` here?
**A.** 10 µM (active)

**Q.** Which results are given for `COc1cc([C@@H]2c3cc4c(cc3[C@H](O)C3COC(=O)[C@@H]32)OCO4)cc(OC)c1OC` (stereo not given in full)?
**A.** outcome [3]: inactive; outcome [4]: inactive

**Q.** Which Potency [5] does the source give for `CC(C)COC(=O)c1ccccc1C(=O)OCC(C)C` here?
**A.** inactive

**Q.** What about the outcome [6] of the same molecule?
**A.** inactive

**Q.** And the outcome [7]?
**A.** inactive

**Q.** And the Potency [8]?
**A.** 37.9 µM (active)

**Q.** And the outcome [9]?
**A.** inactive

**Q.** And the outcome [10]?
**A.** inactive

**Q.** What does the source list for `N#C/C(=C\c1ccc(O)c(O)c1)C(=O)NCCCNC(=O)/C(C#N)=C/c1ccc(O)c(O)c1`?
**A.** outcome [11]: inactive; Potency [12]: 447 nM (active); Potency [13]: 21.2 µM (active); Potency [14]: 8.28 µM (active); Potency [15]: 10.4 µM (active); Potency [16]: 849 nM (active); Potency [17]: 1.9 µM (active); outcome [18]: inactive

**Q.** For `C=C(C)[C@@H]1CC=C(C=O)CC1`, which outcome [19] is on record?
**A.** inactive

**Q.** And the outcome [20]?
**A.** inactive
